{
  "source": "PubChem BioAssay AID603",
  "about": "(National Center for Advancing Translational Sciences (NCATS), 2007)",
  "note": "The whole screen tested about 71,000 compounds, of which about 180 (0.25%) were called active. The list comes from a sample in which actives are over-represented; it also holds similar structures and randomly drawn compounds. Unmarked numbers belong to inactive results. Calls come from the whole dose curve; as a rule, active = well fitted curve in the direction sought with a large enough effect; inconclusive = small, poorly fitted or top-dose-only effect; inactive = flat fitted curve, though single readings scatter. % is set by controls: 0 for no effect and ±100 for the full control effect; potency is the fitted concentration of half-maximal effect.",
  "data": [
    {"system": "DNA polymerase III holoenzyme (E. coli)", "experiment": "qHTS Assay for Inhibitors of DNA Polymerase III Holoenzyme System", "details": "reconstituted DNA polymerase III holoenzyme replication, biochemical; series mostly up to 57.1 µM; activity change, negative = inhibition: at the top concentration", "protocol": "NIH Molecular Libraries Screening Centers Network [MLSCN]\nNIH Chemical Genomics Center [NCGC]\nAssay Provider: Charles McHenry, University of Colorado\nE. coli DNA polymerase III holoenzyme complex was assayed for DNA production by fluorescent detection of the double-stranded DNA product with PicoGreen dye. The holoenzyme complex was reconstituted from the following purified protein components: DNA Polymerase III, beta subunit processivity factor, SSB single-stranded DNA binding protein, and Primase. Single-stranded, circular M13Gori was used as a substrate with dNTPs and NTPs also supplied to the substrate reagent. Compounds from the NCGC collection were incubated with the holoenzyme mixture for 15 min at room temperature to allow binding to occur, and then the reaction was started by the addition of substrate. After 30 min incubation at room temperature, PicoGreen solution containing EDTA was added to stop the reaction and to visualize the double-stranded DNA produced. Reaction progress was measured in a ViewLux CCD imager in fluorescence intensity mode by using 480 nm excitation and 540 nm emission filter set.\nNCGC Assay Protocol Summary:\nBuffer. 50 mM Hepes-KOH, pH 7.5, 5 % Glycerol, 0.02% NP40, 30 mM potassium;\nglutamate, 1.5 mM Magnesium Acetate, 16 uM TCEP.\nBuffer in columns 3 and 4 as negative control (no enzyme).\nSubstrate solution: 5 uM each dATP, dGTP, dCTP and TTP, 50 uM each GTP, CTP, UTP and 200 uM ATP, 1.4 nM M13gori (final concentrations).\nEnzyme: 154 nM SSB, 2 nM Primase, 1 nM Beta, 0.35 nM Pol III (final concentrations).\nPicoGreen/EDTA: 10 mM Tris-HCl, 10 mM EDTA, 5 uM PicoGreen (final concentrations).\nControl titration: ChemBridge 5805060 (from 10 mM, then 1:2, in duplicate) was pin-transferred to upper half of column 2.\nThree uL of holoenzyme mixture were dispensed to 1536-well Greiner black solid bottom plates. Compounds and controls (23 nL) were transferred via Kalypsys PinTool. The plates were incubated for 15 min at room temperature, and then 1 uL of substrate solution was added to start the reaction. After room temperature incubation for 35 minutes, 1 uL of PicoGreen solution was added to each well and the plates were read 480 nm excitation and 540 nm emission using ViewLux (Perkin-Elmer) High-throughput CCD imager and fluorescence protocol settings.\nKeywords: NIH Roadmap, MLSCN, MLI, MLSMR, qHTS, NCGC, DNA Polymerase III, DNAPol3, DNAPoly3, DNA replication targets", "values": [
      {"compound": "COc1ccccc1N1CCN(Cc2ccc(OC)c3ccccc23)CC1", "activity change, negative = inhibition": "-5.3%"},
      {"compound": "O=C(O)c1ccc(C(=O)c2ccccc2C(=O)O)cc1C(=O)O", "Potency": "3.98 µM (active)"},
      {"compound": "CCOc1ccccc1C1C(C(=O)OC)=CN(C)C=C1C(=O)OC", "activity change, negative = inhibition": "-3.1%"},
      {"compound": "CC[N+](C)(CC)CCC[n+]1c(-c2ccccc2)c2cc(N)ccc2c2ccc(N)cc21", "Potency": "2 µM (active)"},
      {"compound": "Cc1c(NC(=O)C(C)OC(=O)c2cc3c4ccccc4n(C)c3s2)c(=O)n(-c2ccccc2)n1C", "note": "(stereo not drawn)", "activity change, negative = inhibition": "-9%"},
      {"compound": "COc1ccccc1CNc1ncnc2ccc(-c3c(C)noc3C)cc12", "activity change, negative = inhibition": "-1.2%"},
      {"compound": "O=C(Nc1ccn(Cc2ccc(F)cc2)n1)c1ccncc1", "activity change, negative = inhibition": "2.3%"},
      {"compound": "Cn1c(SCC(=O)Nc2cccc(NC(=O)c3cccs3)c2)nnc1-c1ccncc1", "activity change, negative = inhibition": "-8.6%"},
      {"compound": "O=C(Nc1cccc(F)c1)N1CC2(CCN(C(=O)c3cnccn3)CC2)C1", "activity change, negative = inhibition": "-9%"},
      {"compound": "CC(=O)N1[C@H](C)C=C[C@]1(Cc1ccccc1)C(=O)NCc1ccccn1", "activity change, negative = inhibition": "10.3%"},
      {"compound": "CC(C)Cc1ccc(S(=O)(=O)N2CCN(C(=O)c3ccco3)CC2)cc1", "activity change, negative = inhibition": "0.3%"},
      {"compound": "O=C(OCC(COC(=O)c1ccccc1)(COC(=O)c1ccccc1)COC(=O)c1ccccc1)c1ccccc1", "activity change, negative = inhibition": "0.5%"},
      {"compound": "COc1cccc2sc(Nc3nc(C)c(C(C)=O)s3)nc12", "activity change, negative = inhibition": "-4.5%"},
      {"compound": "COc1ccc(CC(=O)n2nc(-c3cccnc3)nc2N)cc1", "activity change, negative = inhibition": "-4.3%"},
      {"compound": "CCOC(=O)c1sc(N(Cc2ccccc2)C(=O)CN2C(=O)CN(C)C2=O)nc1C", "activity change, negative = inhibition": "5.4%"},
      {"compound": "COC(=O)[C@H](C)[C@H]1C[C@]1(C)[C@H](NC(=O)OCc1ccccc1)c1ccccc1", "activity change, negative = inhibition": "-3.5%"},
      {"compound": "CCCn1c(-c2ccc(F)cc2)nc2c(NCC3CCCN3CC)nc(C)nc21", "note": "(stereo not drawn)", "activity change, negative = inhibition": "-1.2%"},
      {"compound": "COC(=O)C1=C(C)N(C)C(C)=C(C(=O)OC)C1c1cccc(Br)c1", "activity change, negative = inhibition": "2.8%"},
      {"compound": "Cc1ccccc1C(=O)O", "activity change, negative = inhibition": "1.3%"},
      {"compound": "COC(=O)[C@@]1(Cc2ccc(F)cc2)[C@H]2c3cc(C(=O)N4CCCC4)n(Cc4ccc(OC(F)(F)F)cc4)c3C[C@H]2CN1C(=O)c1ccccc1", "activity change, negative = inhibition": "-9.3%"},
      {"compound": "N#C/C(=C\\c1ccc(O)c(O)c1)C(N)=O", "activity change, negative = inhibition": "-1.7%"},
      {"compound": "CC(=O)Oc1cccc(N2C(=O)C3CC=C(Cl)CC3C2=O)c1", "note": "(stereo not drawn)", "activity change, negative = inhibition": "-1.3%"},
      {"compound": "CCCn1c(C)nc2c(NCCCCN(CC)CC)nc(C)nc21", "activity change, negative = inhibition": "inactive"},
      {"compound": "CC(C)NC(=O)CCCn1c(=S)[nH]c2cc3c(cc2c1=O)OCO3", "activity change, negative = inhibition": "-4.2%"},
      {"compound": "O=C(NCc1ccccn1)c1ccc2nc(-c3ccco3)c(-c3ccco3)nc2c1", "Potency": "3.98 µM (active)"},
      {"compound": "Cc1cc(C)nc(SCc2ccccc2C#N)n1", "activity change, negative = inhibition": "-13.8%"},
      {"compound": "COC(=O)C1(C)C=CCN1C(=O)c1ccccc1", "note": "(stereo not drawn)", "activity change, negative = inhibition": "-2.1%"},
      {"compound": "COc1cccc(Cn2c(=O)c(-c3cc(F)cc(F)c3)nc3cnc(OC)nc32)c1", "activity change, negative = inhibition": "-8.3%"},
      {"compound": "CC(=O)OCC(COC(C)=O)OC(C)=O", "activity change, negative = inhibition": "6%"},
      {"compound": "Cc1[nH]c(N)nc(=S)c1CCCNc1ccccc1", "activity change, negative = inhibition": "-9.5% [at 11.4 µM]"},
      {"compound": "O=C(NCc1cccnc1)c1cn(-c2ccccc2)nc1-c1cccs1", "activity change, negative = inhibition": "-0.6%"},
      {"compound": "COCCn1c(=O)c(CCc2ccccc2)nc2cncnc21", "activity change, negative = inhibition": "-7.4%"},
      {"compound": "NS(=O)(=O)c1cc(C(=O)O)c(Cl)c([N+](=O)[O-])c1Cl", "activity change, negative = inhibition": "-10.9% [at 11.4 µM]"},
      {"compound": "Cc1cc(NC(=O)COc2ccc(Cl)cc2Cl)n(CCC#N)n1", "activity change, negative = inhibition": "-3.1%"},
      {"compound": "COc1ccc(CNc2ncnc3ccc(-c4cccnc4)cc23)c(OC)c1", "activity change, negative = inhibition": "17.7%"},
      {"compound": "CCC(C)(C)n1nnnc1C(c1cccs1)N1CCN(c2nc3ccccc3s2)CC1", "note": "(stereo not drawn)", "activity change, negative = inhibition": "-3.1%"},
      {"compound": "Cc1cccn2c(=O)c3cc(C(=O)NCc4ccccn4)n(C)c3nc12", "activity change, negative = inhibition": "-3.4%"},
      {"compound": "COc1ccc(OC)c(C(=O)c2ccc(C(=O)O)cc2)c1", "activity change, negative = inhibition": "1.1%"},
      {"compound": "COc1ccc(NC(=O)N2CC3(CCN(C(=O)c4cccn4C)CC3)C2)cc1", "activity change, negative = inhibition": "8.4%"},
      {"compound": "CC(=O)N=c1ncn(CC(COC(C)=O)OC(C)=O)c2nc[nH]c12", "note": "(stereo not drawn)", "activity change, negative = inhibition": "-5.5%"},
      {"compound": "COc1ccc(-c2nnc(SCC(=O)NC3CCCCC3)o2)cc1OC", "activity change, negative = inhibition": "-1.4%"},
      {"compound": "CN1CCCC(OC(=O)COc2ccc(Br)cc2)C1", "note": "(stereo not drawn)", "activity change, negative = inhibition": "-3.3%"},
      {"compound": "CCOC(=O)c1c(C2CC2)csc1NC(=O)CSCc1c(C)noc1C", "activity change, negative = inhibition": "-5.2%"},
      {"compound": "Cc1ccnc(N)c1", "activity change, negative = inhibition": "-0.2%"},
      {"compound": "c1ccc2c(Nc3ccncc3)nc(-c3ccoc3)nc2c1", "activity change, negative = inhibition": "-6.1%"},
      {"compound": "COc1ccc2oc(=O)c(C(=O)O)cc2c1", "activity change, negative = inhibition": "0.4%"},
      {"compound": "Cc1cc(=O)oc(C)c1C(=O)NCc1ccc(F)cc1", "activity change, negative = inhibition": "-6.9%"},
      {"compound": "CC1CCN(c2oc(-c3ccccc3F)nc2C#N)CC1", "activity change, negative = inhibition": "-5.5%"},
      {"compound": "COc1ccc(-n2ncc3c(N4CCCc5ccccc54)ncnc32)cc1", "activity change, negative = inhibition": "0.2%"},
      {"compound": "O=C1C(c2[nH]c3ccccc3c2O)=Nc2ccccc21", "Potency": "3.98 µM (active)"},
      {"compound": "O=c1cc(-c2ccccc2)[nH]c2nc(Cl)ccc12", "activity change, negative = inhibition": "-6.8%"},
      {"compound": "CCCCCCc1ccc(O)cc1O", "activity change, negative = inhibition": "0.2%"},
      {"compound": "COc1ccc(OC)c(NC(=O)CSc2nc(N)c(-c3ccccc3)c(=O)[nH]2)c1", "activity change, negative = inhibition": "-5.9%"}
    ]}
  ]
}
